Screening results from PubChem BioAssay.
Shiga toxin inh: blocks Shiga toxin action in Vero cells | Vero cells, Shiga toxin protein synthesis inhibition reporter | inhibition, % at 38.7 µM | actives 9.2% (n = 290,000); in the data active means inhibition mostly above about 28%, no sharp cut-off; inactive means mostly below about 43%
Sm TGR inh: inhibitors of Schistosoma mansoni thioredoxin glutathione reductase; Q962Y6; Potency, µM (titrated, usually from 114 µM), actives largely listed as inhibitors; actives 3% (n = 360,000); purified TGR, DTNB reduction, TNB absorbance 405 nm; active means well fitted inhibition curve with a large enough effect; inconclusive means small, poorly fitted or top-dose-only effect; inactive means no such curve, though single readings can be large or run the other way; further: nearly all actives have a fitted effect of over 60% in size
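TGR 20 nM + NADPH 100 uM (dispensed conc.), cpd preinc 15 min RT; start with NADPH (500 uM addition) then DTNB (15 mM addition). Kinetic TNB absorbance, 405 nm filter. Four-parameter Hill fit across titration.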
Cycloheximide cs: counter-screen hit for Shiga toxin inhibitors, cycloheximide. AID 2314. actives 12% (n = 300,000). max response, %. cell reporter, cycloheximide protein synthesis inhibition counterscreen; in the data active means max response mostly above about 13%, no sharp cut-off; inactive means mostly below about 14%; further: read at 38.3 µM for the half of the compounds with a filed dose
FMDV inh: foot and mouth disease virus antiviral activity; AID 1159524; Potency, µM (titrated, usually from 57.9 µM), most hits filed as inhibitors; actives 1.2% (n = 410,000); FMDV antiviral cell-based qHTS; calls by dose curve; tested in HEK293T cells; further: read-out not given here; nearly all actives have a fitted effect of over 45% in size
Numbers stand for hits; – = inactive; ? = inconclusive; · = no result shown; [ ] = remark or other dose. Shown are actives, neighbours in structure and some others; about 12% of the full set was active somewhere.

SMILES	Shiga toxin inh	Sm TGR inh	Cycloheximide cs	FMDV inh
O=C(OCC12CC3CC(CC(C3)C1)C2)c1ccc(NCc2cc(O)ccc2O)cc1	·	·	·	17.8µM
Cc1ccc2c(C(=O)CN3CCCC(C)C3)c(C)[nH]c2c1 (centres undefined)	–	35µM	–	–
Cc1c(Cl)c([N+](=O)[O-])nn1CC(=O)N1CCCc2ccccc21	–	–	24.9	–
CC(=O)N1CCN(c2ccc(Oc3nc(-c4ccccc4)nc4ccccc34)cc2)CC1	·	·	·	–
NN1C(=O)c2cccc3c(C(=O)O)ccc(c23)C1=O	–	–	–	–
Cc1ccc(CN2CCN(C3CCNCC3)C(=O)C2=O)cc1	·	?	·	–
CC1Oc2ccccc2N(CC(=O)Nc2ccc3c(c2)OCCO3)C1=O (centres undefined)	–	–	44	–
O=c1c2c3c(sc2nc2n1CCCCC2)CCCC3	97	–	31	–
CC(=O)Nc1ccc(Oc2ccccc2)cc1	–	–	–	–
c1ccc(-c2noc(C34CC5CC(CC(C5)C3)C4)n2)cc1	–	–	14	–
CCc1ccccc1NC(=O)c1cc2nc(-c3ccc(Br)cc3)cc(C(F)(F)F)n2n1	·	–	·	–
Cc1ccc(OCc2cc(C(=O)N3CCN(c4ccccc4)CC3)no2)cc1C	59	–	41	–
COCC(=O)Nc1cc(C(=O)N2CCN(c3ccccc3)C(=O)C2)cc2nc(-c3ccccc3)n(C)c12	·	·	·	–
O=C(Nc1nc(-c2ccccc2)cs1)c1cccnc1	–	–	–	–
Cc1cccc(Nc2ccc([N+](=O)[O-])cn2)c1	63	–	25	–
COc1ccccc1NC=C1C(=O)OC(C)(C)OC1=O	82	–	36	–
CC(=O)c1ccc(NC(=O)c2ccc3snnc3c2)cc1	65.2	–	50.0	–
COc1ccccc1CCNc1ncnc2sc(C(=O)N3CCCCC3)c(C)c12	·	·	·	–
CSc1ncccc1C(=O)OCC(=O)c1cc(C)n(CC2CCCO2)c1C (centres undefined)	56.0	–	38.8	?
CN(C)c1ccc(/C=C/C=C2/SC(=S)N(c3ccccc3)C2=O)cc1	88.2	–	33.1	?
C=Cc1ccc(CN2C(=O)N(c3cccc(Cl)c3)S(=O)(=O)c3ccccc32)cc1	·	–	·	–
COc1ccc(/C=C2\NC(=O)C(C=NCc3ccccc3)=C2O)cc1	–	–	–	–
Cn1c(SCc2cc(=O)n3cc(Br)ccc3n2)nnc1C1COc2ccccc2O1 (centres undefined)	–	–[11.4 µM]	–	–
CCOc1ccc(NC(=O)CCNC(=O)c2ccco2)cc1	–	–	19.3	–
CCOC(=O)c1ccccc1NC(=O)N1CCN(Cc2cc(=O)n3nc(-c4ccccc4)sc3n2)CC1	·	–	·	–
SMILES	Shiga toxin inh	Sm TGR inh	Cycloheximide cs	FMDV inh
C/C(=N/N=C/c1ccc(N(C)C)cc1)c1ccccc1	167.6	–	47.2	10µM
CCc1ccccc1NS(=O)(=O)c1cc(Br)cc2c1N(C(=O)C1CC1)CC2	·	–	·	–
O=C(CN1CCN(c2ncccn2)CC1)NCc1ccc2c(c1)OCO2	–	–	–	–
O=C(Cc1cccs1)Nc1ccc(-c2nc3ccccc3[nH]2)cc1	131	–	37	–
CCOc1ccccc1NC(=O)CN(CCc1ccccc1)S(=O)(=O)c1ccc(C)cc1	·	–	·	–
O=C(N/N=C1/CCS(=O)(=O)c2ccc(F)cc21)c1ccccn1	–	–	–	–
COc1ccc(C2(CNC(=O)C(=O)Nc3ccc(F)cc3)CCCC2)cc1OC	·	–	·	?
CCCn1c(-c2ccc(F)cc2)cnc1SCC(=O)O	–	–	–	–
FC(F)C(F)(F)c1cc(-c2ccc(Cl)cc2)n[nH]1	46.2	–	31.4	–
COc1ccc(NC2=Nc3cccc4cccc2c34)cc1	–	–	25	–
O=C(NCC(c1cccs1)S(=O)(=O)c1cccs1)c1ccccc1 (centres undefined)	·	?	·	–
Cc1ccc(CNS(=O)(=O)c2c(C)[nH]c(C)c2C(=O)N2CCCCC2)o1	–	45µM	–	–
Cc1cccn2c(=O)cc(COc3cccc(NC(=O)COc4ccccc4)c3)nc12	·	–	·	–
COc1ccc(Cl)cc1NC(=O)CCS(=O)(=O)c1cccc2nonc12	·	–	·	–
C/C(=C\c1ccc(N)cc1)c1nc2ccccc2[nH]1	61.0	–	49.3	–
Cc1ccc(N2C(=O)C(CN(C)C)C2c2ccccc2)cc1 (centres undefined)	–	–	–	–
O=C(Nc1cccc(-c2cccc(F)c2)c1)C1CCN(Cc2ccco2)CC1	–	–	–	–
COc1ccc(CNC(=O)c2ccc(C(C)(C)C)cc2)cc1	91	–	64	–
O=C(NNC(=S)NC(=O)c1sc2ccccc2c1Cl)c1ccc(Cl)cc1	–	–	14	–
CC(C)Sc1nnc(Nc2ccccc2)s1	143	–	37	–
Cn1c(=O)c2sccc2n2c(CCCC(=O)NC3CCCCC3)nnc12	·	–	·	–
CCN(CC)c1ccc(S(=O)(=O)N2CCOCC2)cc1NC(=O)COC(=O)/C=C/c1ccc(C)o1	·	31.6µM	·	–
COc1ccc2c(c1OC)C(=O)OC2Nc1nc(-c2cc3cc(Br)ccc3oc2=O)cs1 (centres undefined)	79.9	–	36.7	–
Cc1cc(C(=O)COC(=O)C2=COCCO2)c(C)n1-c1ccc2c(c1)OCO2	138.0	–[11.4 µM]	65.7	–
O=C(Nc1ccc2nc(-c3cccnc3)[nH]c2c1)C12CC3CC(CC(C3)C1)C2	–	–	–	–
SMILES	Shiga toxin inh	Sm TGR inh	Cycloheximide cs	FMDV inh
COc1ccc(S(=O)(=O)N2N=C(c3ccc(NS(C)(=O)=O)cc3)CC2c2ccco2)cc1 (centres undefined)	–	14µM	–	–
O=C(Nc1cccc(F)c1)c1ccc(-c2ccccc2C(F)(F)F)o1	50	?	31	·
CCNC(=O)C1CCCN(c2nn3cc(-c4ccc(C)cc4)nc3s2)C1 (centres undefined)	·	–	·	20µM
O=C(CN1CCCC1)Nc1ccc(OCc2ccccc2)cc1	–	–	26.5	–
CN(C)c1ncc2nc(CCc3ccccc3)c(=O)n(-c3ccccc3)c2n1	·	·	·	–
N/C(=N\NC(=O)c1ccc(Cl)cc1)c1cnccn1	47.8	–	32.7	–
Cc1ccccc1CNC(=O)c1ccc2ccccc2n1	–	–	–	–
CCCN(CCC)CCCNC(=O)c1sc2nc3n(c(=O)c2c1C)CCC3	·	–	·	–
Cc1ccc(Sc2c([N+](=O)[O-])c(=O)n(C)c3ccccc23)cc1	–	2µM	10.2	22.4µM
COc1cccc(CNC(=O)c2nn(-c3ccc(C)cc3)c(=O)c3c2c2ccccc2n3C)c1	·	–	·	–
COc1ccc(OC)c(S(=O)(=O)NCCc2csc3nc(-c4ccccc4)nn23)c1	·	–	·	–
CCOC(=O)CSc1nc2sc3c(c2c(=O)n1-c1ccccc1)CC(C(C)C)OC3 (centres undefined)	·	–	·	–
CCOC(=O)N1CCC(NC(=O)c2cnn(-c3ccc(C)cc3)c2C2CCN(C(=O)OC(C)(C)C)CC2)CC1	·	?	·	–
Fc1ccc(Oc2cnc3ccccc3n2)cc1	39	–	–	–
CN(C)c1ccc(NC2=C([N+](=O)[O-])CS(=O)(=O)C2)cc1	–	2.2µM	–	·
CCN1CCN(c2ccc([N+](=O)[O-])c(Sc3nc4ccccc4[nH]3)c2)CC1	–	–	–	–
CC1CCN(C(=O)COC(=O)c2n[nH]c3ccccc23)CC1	79.3	?	41.0	–
